Tests used:
Experiment in all cases: PBM binding z-score (relative to random genomic background probes); higher = stronger binding; sequences stand for … in GC…GCGATTGACAGCGTAGAATGAAGG
[1] = tested on: FXR:RXRa (NR concentration 270 nM, RXRa partner concentration 90 nM)
How it was run: (§1)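 Binding z-scores take random background probes as their reference. They come from custom Agilent 4×180K protein-binding microarrays incubated 1 h with ligand-free nuclear receptor dimers, with antibodies against each partner (one per run) detecting binding. Scanned fluorescence was regression-normalized.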

[2] = tested on: LXRa:RXRa (NR concentration 270 nM, RXRa partner concentration 90 nM)
How it was run: as §1

[3] = tested on: LXRa homodimer (NR concentration 270 nM)
How it was run: as §1

[4] = tested on: LXRb:RXRa (NR concentration 270 nM, RXRa partner concentration 90 nM)
How it was run: as §1

[5] = tested on: LXRb homodimer (NR concentration 270 nM)
How it was run: as §1

[6] = tested on: PPARa:RXRa (NR concentration 270 nM, RXRa partner concentration 90 nM)
How it was run: as §1

[7] = tested on: PPARg:RXRa (NR concentration 180 nM, RXRa partner concentration 90 nM)
How it was run: as §1

[8] = tested on: PPARg:RXRa 270nM:90nM, anti-RXR (NR concentration 270 nM, RXRa partner concentration 90 nM)
How it was run: as §1

[9] = tested on: PPARg:RXRa 30nM:10nM, anti-RXR (NR concentration 30 nM, RXRa partner concentration 10 nM)
How it was run: as §1

[10] = tested on: PPARg:RXRa 90nM:30nM, anti-RXR (NR concentration 90 nM, RXRa partner concentration 30 nM)
How it was run: as §1

Sequence	PBM binding z-score [1]	PBM binding z-score [2]	PBM binding z-score [3]	PBM binding z-score [4]	PBM binding z-score [5]	PBM binding z-score [6]	PBM binding z-score [7]	PBM binding z-score [8]	PBM binding z-score [9]	PBM binding z-score [10]
AGAATGAGGTTCTACGTAGATCAGGGAAGAAAGT	-0.522	-0.707	-0.69	-0.345	-0.624	-0.336	0.146	-0.165	-0.125	-0.13
GCATATAGGTAATACAAGGTGCAAGTCCGATTGT	-0.133	-0.156	-0.264	-0.333	-0.455	0.617	0.975	0.986	0.152	0.648
ATACCAAGGTGATGGTGAGGTCGTTGATACTAAC	0.921	0.64	0.268	1.09	-0.372	1.56	0.532	0.222	0.0287	0.21
AGTCAAACTTCACTAGGTAACGTAAGATTCAGCT	-0.0326	-0.0348	-0.0758	0.0812	0.248	0.271	0.504	0.268	0.187	0.101
TCGTGTAGATCAAGCAGGTTAAGAAAGCCTGAGT	0.141	0.107	-0.392	0.143	-0.921	0.588	-0.429	0.747	2.07	1.61
AGAATGAGGATATACGTAGATCAGGGAAGAAAGT	-0.224	-0.666	-0.354	-0.479	-0.429	-0.509	0.977	-0.177	0.217	-0.000713
ACTTACGGGTCGACGAGGTTATAGCACGCGTATA	1.82	1.97	0.124	1.94	0.314	2.97	1.52	1.22	0.608	0.729
AGTCAAAGTTCCTCTAGGTAACGTAAGATATGCT	-0.245	-0.144	-0.104	-0.00782	-0.432	0.0097	0.612	0.996	0.256	0.424
CAAACTAGGTCGAGGTCAAAGTCGGTTTGTGCCA	5.44	5.1	3.63	4.38	1.07	5.46	7.22	6.53	3.54	5.58
CGTCCAAGGTCAGCAGGTCATTGAAAGCGACGTG	6.58	4.67	1.51	3.86	-0.214	5.46	5.09	4.94	1.14	3.42
GCTGCTAGCTCAGGTTGGTCAGCTAACGGGTACG	-0.68	-0.822	-0.914	-0.935	-1.25	-1.08	-0.612	-0.997	-1.04	-0.839
CTCGAAAGGTCGGTTGAGCTGAGTATACGGATAA	1.24	0.827	-0.605	0.855	-0.258	2	0.00937	0.523	-0.12	0.207
TAGCCTAGGTCATTGAGGGGCCAGTATAGAAAGC	4.54	3.48	0.272	2.84	1.08	3.67	2.08	2.48	0.353	1.49
CCTACAGGGCCATTCAGAGGTCATTGATCATATG	3.14	4.65	6.45	3.82	0.447	3.5	0.853	1.79	0.168	0.721
CGTCCAAGGTGAATGCTAGGTCAGTGAAAGCATT	0.506	1.19	0.158	0.617	-0.905	1.73	0.352	0.668	-0.499	0.352
GCTGCTAGGTCAACTGATGGTCAGATAAAGCTCG	4.47	3.11	0.48	2.43	0.348	3.87	3.29	3.18	0.958	2.4
CCTTACGGGTCACGACGTTATAGCACGACGAGCG	6.55	4.13	0.322	3.66	0.374	5.69	6.15	5.93	2.65	4.97
AGTCAAAGTTCACTAGGTAACGGAAGATTCAGCT	4.46	5.19	2.4	3.15	1.03	4.82	6.78	6.56	3.1	5.71
ATCGAAAGGTGGAGGTGAGTATAGAGAAAGGGAA	0.433	0.583	-0.00361	0.504	0.617	0.622	0.263	0.302	0.265	0.243
ACTAGCAGGCCAACTTTGGGTCACTCAAACAAAG	0.261	0.66	0.362	0.931	-0.445	1.53	0.543	0.901	-0.236	0.471
ATATGTAGGTTAGCTGGGGTCTTTCAGACTAGGC	1.74	0.766	0.231	1.6	0.737	2.65	2.84	2.65	0.594	1.91
TCTGGTTGGTCACGGAGGTCACACACGACGGGTA	3.5	3.63	2.85	3.58	1.47	3.99	3.13	3.7	2.69	3.15
CGAACTAGGTCATTGACAGGACAGTGATTAGTAA	4.44	3.04	0.786	2	-0.0597	4.69	7.36	6.17	3.71	6.08
CCTAGCAGTCCAGGGTCACTCAAGCATTTCGCTT	1.93	1.87	-0.123	2.26	-0.47	3.08	0.115	1.17	-0.788	0.355

Sequence	PBM binding z-score [1]	PBM binding z-score [2]	PBM binding z-score [3]	PBM binding z-score [4]	PBM binding z-score [5]	PBM binding z-score [6]	PBM binding z-score [7]	PBM binding z-score [8]	PBM binding z-score [9]	PBM binding z-score [10]
AGAATGAGGTTAAGATCAGAGAAACAGAATACAT	2.3	2.12	0.0426	1.9	-0.125	3.61	2.54	2.18	0.874	1.71
CCTCGGAGGACAACAGGAGGACAGAGCTGCCAGA	0.107	0.0624	-0.1	-0.555	-1.29	-0.58	0.442	-0.396	-0.625	-0.907
ATCGAAAGGTTGAAGGTGAGTATACCCACCCGAA	0.788	1.06	-0.269	0.741	0.0854	2.36	1.68	1.92	0.761	1.52
TCATATAGGTAAACAGGCGAAAGTCCGTAAGTTA	0.58	0.715	0.0889	0.816	-0.0877	1.56	1.45	2.91	3.94	3.3
GATACAGCGTCAGCTAGAGGCCAGAGTATGGAAA	-1.06	-0.907	-0.84	-1.11	-1.5	-1.18	0.184	-0.842	-0.638	-1
CGTCCAAGGTCAGAGAGGTCAGTGATTGCCGAGT	5.58	5.02	2.88	4.28	0.656	4.54	3	3.95	0.692	2.55
GGAACGAGGGCAACTTGATAGCAGAGTTTGATGG	0.815	0.375	-0.472	0.468	-0.203	1.53	1.63	1.28	-0.0805	0.883
AATACCGGGTCACTAGGCCAGAGTAGGTACGAAT	4.09	3.51	0.369	2.69	0.134	5.09	6.97	5.93	2.96	4.9
CGAACTAGGTCAGAATAGGACAGTGAAGGATGAT	1.39	0.992	-0.0335	0.45	-0.693	3.02	5.03	4.31	1.81	3.36
ACTCGTTGGTCAGCTGAGGTCACACACAATTCGG	3.88	3.44	2.55	3.61	0.51	3.65	1.26	1.84	0.425	1.25
ATATGTAGGTTATATCCGGGTCATTCAGGCTATG	2.15	4.34	3.29	2.93	1.44	4.19	4.45	4.07	1.69	3.33
AGAACGAGGGCACGCTGAGTTAATAGCAGAGTAG	0.956	0.697	-0.612	0.378	-1.03	1.99	2.22	1.65	0.0968	1.08
GCGACTGGGGCATCAGCAGGATACCATAACTTAA	-0.587	-0.962	-0.678	-0.508	-0.969	0.0763	0.883	0.422	-0.491	-0.212
CCTACTGCGCCAAAGGTCATTGATTCCAATGCTC	5.29	5.64	5.34	5.07	1.91	5.47	6.88	7.67	6.56	7.79
CCTACTGGGCCATCAGGTCACTGATATCAACGTT	1.21	0.856	0.277	1.45	-0.523	2.54	3.22	3.98	1.37	3.37
CGTCCAAGGTCAGCAGGTCAGTCAAAGCGACGTG	5.86	4.15	0.724	3.27	-0.456	4.84	4.14	4.59	0.878	3.11
CCTCGGAGGACAGAAGGTCAGAGTTGTCCGCTTT	1.19	1.59	0.486	1.21	-0.813	1.88	0.0255	0.907	-0.816	0.173
GCTAGTTGGTCAGTCAAAGGTCACACACCGGTCG	3.52	4.41	4.17	3.94	0.493	4.62	5.33	5.92	4.22	5.9
TTACCAAGGTAAGCTGAGGTCGTTGATCCAACTC	0.46	2.12	-0.287	0.881	-0.769	1.3	-0.244	0.0724	-0.421	-0.31
GCAGAAAGGTGAAACGCAGGTAACTCAGGGTGGC	1.58	1.62	-0.633	0.912	-1.18	3.5	1.57	2.32	-0.0918	1.39
TCGAGTAGGTTAGTCGGTGCATTCAGCCAACATA	-0.341	-0.428	-0.522	-0.341	-1.16	0.254	-0.329	0.678	1.05	0.958
TCTTGTAGATCAATAGAGGCTAAGAAAGTGCGCT	0.509	0.411	-0.573	0.151	-0.421	0.411	-0.238	0.977	2.4	1.84
ACTCGGAGGACAAAGCTCAGAGCTACGCCAGTGA	-0.419	-0.663	-0.768	-1.06	-0.958	-0.608	0.401	-0.00696	-0.67	-0.314
TGAATGAGGTTAAAGATCATGGAACGTGGCGTCG	3.15	2.8	-0.213	1.93	-0.192	4.81	6.66	6.58	4.73	6.88

— the supplement of paper PMC6555819
